Screens as filed in PubChem BioAssay.
Rows were chosen to be rich in hits. Some 2.2% of all compounds tested hit in one or more screens of this group.
KKLEB tox = cytotoxicity in KKLEB CF airway cells, primary screen, cytotoxicity control for CF NF-kB inhibitor project, cell-based, uHTS, fluorescence assay plates; KKLEB CF airway cells viability, ATPlite luminescence, overnight; hits give low values; cells stimulated with P. aeruginosa culture filtrate; activity change (cytotoxicity), % at 5 µM; 360,000 tested, 0.36% active; AID 602141, 2011;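 active means corrected activity change at or below -50% at 5 µM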
TRAIL sens C8 = viability loss with TRAIL in NB7+C8 cells, primary screen, TRAIL sensitizer project, cell-based, ATPlite luminescence; AID 624354, 2012; 360,000 tested, 1% active; inhibition (viability loss, TRAIL sensitization), % at 10 µM;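 active means compounds causing at least 50% loss of cell viability in the single-dose screen, relative to plate controls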
HIF-2a inh = HIF-2a reporter inhibitors, primary screen, luminescence, 786-0 RCC cells; 786-0 RCC cells HIF-2a reporter, luciferase luminescence, overnight; AID 624352, 2012; 360,000 tested, 0.72% active; inhibition, % at 18.8 µM;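 active means inhibition of the luminescence signal of 40% or more relative to plate controls, in a single-dose primary screen at 18.75 µM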
CF NFkB inh = inhibitors of PAF-induced NF-kB signaling, primary screen, cell-based, GFP fluorescence, uHTS; KKLEB NF-kB-GFP reporter, GFP fluorescence overnight; inhibition, % at 5 µM; 360,000 tested, 0.86% active; AID 588850, 2011;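 active means at least 50% inhibition at 5 µM, scaled per plate between neutral and stimulator controls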;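 further: PAF is a Pseudomonas aeruginosa culture filtrate used as stimulus; plate controls were PAF-stimulated DMSO wells for no effect and unstimulated DMSO wells for full effect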
PPC-1+TRAIL kill = compounds killing PPC-1 cancer cells with TRAIL present, primary screen, TRAIL potentiator project, ATPLite luminescence, uHTS; 220,000 tested, 0.41% active; AID 1443, 2008; cell killing (% activity), % at 4 µM or 5 µM; PPC-1 cells + TRAIL, ATPLite viability luminescence;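 active means cell killing above 50% in the first pass at 4 µM, then a duplicate retest at 5 µM averaging 50% or more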;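 further: plate controls were cells with TRAIL plus DMSO for no effect and medium-only wells lacking cells for full effect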
iPSC survival up = enhancers of single-cell hiPSC survival, primary screen, ATPlite luminescence. 100% = ROCK inhibitor wells, 0% = DMSO. survival enhancement, % at 20 µM. 360,000 tested, 0.044% active. AID 602274, 2012; in the data active means survival enhancement above about 18%;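 further: cells exposed to compounds for 16 hours before the ATP read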
PPC-1 tox = cytotoxicity in PPC-1 cells, confirmation, cytotoxicity control for TRAIL apoptosis potentiator project, cell-based, ATP content luminescence | shares compounds with PPC-1+TRAIL kill | PPC-1 viability, ATPlite luminescence, overnight | cytotoxicity, % at 5 µM | 1,200 tested, 50% active | AID 1447, 2008;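 active means reconfirmed compounds whose average cytotoxicity reaches 50% or more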;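 further: 0% = DMSO-treated cells and 100% = wells holding medium but no cells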
Starred values were filed as active, the others as inactive; · = not tested or not shown.

SMILES	KKLEB tox	TRAIL sens C8	HIF-2a inh	CF NFkB inh	PPC-1+TRAIL kill	iPSC survival up	PPC-1 tox
O=C1C2C(C(=O)N1c1ccccc1)N1CCCN1C2c1ccccc1 (configuration not stated)	3.8	-4.2	15.9	-19.8	10.1	-0.1	·
COc1ccc(N/N=C(/N=Nc2nc(C)cc(=O)[nH]2)c2ccccc2)cc1	5.2	53.2*	-197.9	-8.6	61.3*	-4.5	57.6*
CC(/C=N/NC(=O)c1ccco1)=C\c1ccccc1	-9.5	68.6*	-200.7	-8.0	63.4*	-2.3	63.1*
Cc1cccc(CS(=O)(=O)Cc2ccc(C(=O)NC3CCCCC3)o2)c1	0.2	-26.4	15.9	14.7	·	-0.3	·
CCc1cccc(OCC(=O)Nc2ccc(S(=O)(=O)Nc3ccccn3)cc2)c1	-1.8	-1.3	32.7	6.4	6.5	0.9	7.9
Cc1ccc(C(=O)Nc2nc3c(s2)CCCC3)o1	0.2	65.5*	-130.6	-7.3	52.1*	-5.6	53.0*
CN(C)CCNC(=O)Cn1nc(C(F)F)cc1C1CC1	3.1	5.6	14.0	14.8	-8.3	0.1	-14.0
CCOc1ccc(OCC(=O)Nc2nccs2)cc1	-8.6	65.6*	37.6	-1.6	47.1	-0.9	51.5*
O=C(CCC(=O)N(CC(=O)NC1CCCC1)c1ccccc1F)Nc1nccs1	-0.9	-4.9	5.0	7.4	·	-0.3	·
CCC(CNc1cc(OC)cc2cccnc12)NC1CCCCC1 (configuration not stated)	-11.3	26.0	18.2	-2.1	-3.3	-0.6	-16.1
CN(C)CCNc1ncnc2c1sc1nc(-c3ccccc3)c3c(c12)CCCC3	-4.8	22.7	-6.3	7.9	12.6	-0.8	·
CCOc1ccc(CNCCc2ccc(S(N)(=O)=O)cc2)cc1	16.4	1.0	6.2	-13.7	6.9	1.4	·
CCOc1ccc(N2C(=O)/C(=C/c3ccccn3)SC2=S)cc1	·	·	·	·	-28.3	·	·
CCc1nc(CN2CCCC(C(=O)c3ccc4c5c(cccc35)CC4)C2)c(C)[nH]1 (configuration not stated)	-24.1	17.9	10.2	9.9	12.9	-2.7	17.2
O=C(Nc1ccc(-c2cn3ccsc3n2)cc1)C1CCCC1	-16.3	78.9*	-117.7	0.2	72.6*	-8.2	73.3*
Nc1c(-c2ccccc2)cnc2cc(-c3ccccc3)nn12	-34.5	64.6*	-305.4	-21.0	52.9*	-3.0	59.8*
COc1ccc(S(=O)(=O)/N=C2/C=CC(=O)C(C)=C2C)cc1	22.0	-0.5	8.6	-11.3	15.5	-0.8	·
CCOc1ccc(-c2nc(C)c(C(C)=O)n2O)cc1	-1.9	41.3	-124.3	-2.3	31.4	-3.5	39.4
COc1ccc(C(=O)NC(=O)Nc2cc(C)ccn2)cc1	-54.9*	83.8*	-24.4	6.6	86.5*	-2.5	86.8*
O=C(/C=C/Nc1cccc(O)c1)c1ccccc1	-0.5	66.9*	-271.9	-18.6	73.6*	-4.4	71.6*
CN(C)S(=O)(=O)c1ccc(C(=O)NCc2nnc(SCC(=O)c3ccccc3)o2)cc1	5.8	-0.6	-5.7	10.6	·	0.4	·
COc1cc2nc(Nc3ccc(C)c(C)c3)nc(N)c2cc1OC	-28.8	14.0	-17.2	-26.8	·	-0.4	·
CCOC(=O)C(CC)n1cnc2c(nnn2-c2ccccc2)c1=O (configuration not stated)	18.3	-17.6	3.8	-26.9	·	-1.1	·
CCC(C)(C)c1ccc(OCCCC[n+]2cccc(C)c2)c(C(C)(C)CC)c1	-48.3	13.8	31.9	60.1*	35.5	-5.6	36.8
Cc1csc(NC(=O)c2cccc(Cn3nc(C)c(Br)c3C)c2)n1	4.3	-13.1	-55.4	13.7	-14.3	0.5	-1.5
SMILES	KKLEB tox	TRAIL sens C8	HIF-2a inh	CF NFkB inh	PPC-1+TRAIL kill	iPSC survival up	PPC-1 tox
CC(=O)Nc1nc(COc2ccccc2)cs1	6.4	-2.2	-150.9	-7.0	-2.2	2.1	8.7
O=C(OCCN1CCCCC1)c1cccc(Cl)c1	-0.6	3.8	13.7	-6.0	·	1.8	·
CCc1nc2sc3c(c2c(=O)n1CCO)CCC3	5.6	-13.2	4.1	9.8	·	0.1	·
COc1cccc(-c2cc(C(=O)Nc3cccc(O)c3)no2)c1	-38.2	69.8*	-121.3	-26.4	55.8*	-4.3	54.6*
O=C(O)CC1=C(O)C(=O)N(c2ccccc2)C1c1ccccc1 (configuration not stated)	-1.7	1.4	-4.9	-9.6	-27.8	-2.0	-5.8
CCC(=O)N1CCc2cc(S(=O)(=O)NC(C(=O)NCc3ccc(C)cc3)C(C)C)ccc21 (configuration not stated)	-12.1	1.8	11.9	1.5	19.6	1.6	·
CC(=O)NC(Cc1ccc(F)cc1)C(=O)NC1CCN(C(=O)Nc2ccccc2C)CC1 (configuration not stated)	-2.9	-8.8	16.9	-11.2	·	2.1	·
O=C(CSc1nnc(NC(=O)c2ccc3c(c2)OCO3)s1)NCc1ccco1	-17.3	81.7*	-123.9	-1.0	80.2*	-1.4	79.5*
CCOc1ccc2oc(C(=O)O)c(C)c2c1	-3.8	-11.3	-54.4	-13.3	-2.7	-0.3	·
COC(=O)c1c(NC(=O)Cc2ccccc2)sc2c1CC(C)(C)NC2(C)C	-17.5	-8.4	7.0	16.3	·	-2.5	·
COc1ccc(NC(=O)CC2Oc3ccccc3NC2=O)c(OC)c1 (configuration not stated)	-3.7	-11.5	14.3	11.8	·	0.3	·
Cc1c(-n2c(O)c(C3=c4ccccc4=NC3=O)sc2=O)c(=O)n(-c2ccccc2)n1C	8.9	-1.1	5.9	-9.6	13.9	2.8	·
c1ccc2c(c1)CCN(c1nc3cc4c(cc3s1)OCCO4)C2	-51.8*	75.0*	46.9*	-4.6	84.4*	-3.0	84.4*
Cn1c(=O)cc(OCCCC(=O)Nc2ccccn2)c2ccccc21	11.7	-3.8	-1.7	-18.8	25.7	-0.5	·
O=C(CCS(=O)(=O)c1ccccc1)Nc1ccc(-c2nc3ccccc3s2)cc1	1.0	64.8*	-150.5	-19.3	54.1*	-4.2	49.0
Cc1[nH]c2ccccc2c1C(=O)C(=O)N1CCN(C(=O)c2ccco2)CC1	2.5	2.9	12.8	-0.7	3.9	0.9	·
Cc1ccc(NC(=O)c2cc(C)nc3ccccc23)cc1	6.7	-2.1	-13.7	-16.2	·	-0.5	·
O=C1C(c2cc(=O)c3ccccc3[nH]2)=C(O)c2ccccc21	-5.3	69.9*	-259.7	-3.0	55.6*	-1.2	52.9*
Cn1c(N)c(Sc2ccc(F)cc2)c(=O)n(C)c1=O	4.2	-7.8	15.3	-18.2	15.9	-0.9	·
